Results: paper PMC4336329 (PLoS ONE, 2015)
The campaign covered roughly 310,000 compounds. About 14,000 (4.5%) showed an effect of 50% or more. The effect is printed as a negative number. Only a selection was taken, and strong results are over-represented in it overall.

molecular target: human ether-à-go-go-related gene (hERG) potassium channel (human, UniProt Q12809); experiment: primary screen, population patch clamp on CHO cells stably expressing hERG; higher = less effect of the substance
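Note: peak tail current of the secondary pulse compared with the same well before compound.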

human ether-à-go-go-related gene (hERG) potassium channel, sequence (Q12809 whole entry, looked up): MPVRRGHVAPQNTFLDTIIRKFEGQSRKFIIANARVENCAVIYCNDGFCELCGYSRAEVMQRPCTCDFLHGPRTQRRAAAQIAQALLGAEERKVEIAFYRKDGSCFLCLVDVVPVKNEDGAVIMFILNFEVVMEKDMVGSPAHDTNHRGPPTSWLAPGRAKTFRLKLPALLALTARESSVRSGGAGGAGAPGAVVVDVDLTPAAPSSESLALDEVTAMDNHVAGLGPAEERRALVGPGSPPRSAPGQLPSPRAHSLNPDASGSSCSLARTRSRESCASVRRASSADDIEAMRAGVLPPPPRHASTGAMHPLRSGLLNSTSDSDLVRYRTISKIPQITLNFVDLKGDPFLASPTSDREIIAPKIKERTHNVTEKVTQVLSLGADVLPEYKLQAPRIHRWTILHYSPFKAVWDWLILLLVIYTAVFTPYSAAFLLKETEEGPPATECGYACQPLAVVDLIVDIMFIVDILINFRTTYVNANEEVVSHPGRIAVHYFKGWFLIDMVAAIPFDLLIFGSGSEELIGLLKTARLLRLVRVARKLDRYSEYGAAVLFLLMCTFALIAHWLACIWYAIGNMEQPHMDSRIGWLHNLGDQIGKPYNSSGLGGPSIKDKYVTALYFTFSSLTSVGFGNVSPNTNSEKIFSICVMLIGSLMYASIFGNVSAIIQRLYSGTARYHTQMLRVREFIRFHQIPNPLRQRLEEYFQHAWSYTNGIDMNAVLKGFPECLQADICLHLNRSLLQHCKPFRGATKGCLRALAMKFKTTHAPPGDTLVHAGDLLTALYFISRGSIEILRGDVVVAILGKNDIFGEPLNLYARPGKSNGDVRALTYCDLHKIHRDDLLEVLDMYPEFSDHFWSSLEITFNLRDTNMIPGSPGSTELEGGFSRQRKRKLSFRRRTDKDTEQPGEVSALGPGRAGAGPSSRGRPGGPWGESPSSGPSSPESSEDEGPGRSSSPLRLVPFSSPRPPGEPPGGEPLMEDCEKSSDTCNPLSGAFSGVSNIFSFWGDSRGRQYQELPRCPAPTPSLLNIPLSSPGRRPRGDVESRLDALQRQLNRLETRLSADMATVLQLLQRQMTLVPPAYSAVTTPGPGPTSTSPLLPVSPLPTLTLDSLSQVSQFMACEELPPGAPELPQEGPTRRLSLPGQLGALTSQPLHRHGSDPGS

Point of comparison: N#Cc1cc2c(nc1SCC(=O)Nc1ccc(Cl)cc1)C1CCN2CC1, “hERG current change (%, negative = inhibition) at 10uM” value -7.69%. Against it:
- COc1ccc(/C(=N\O)c2ncc(C(F)(F)F)cc2Cl)cc1 — higher, -3.33%
- CCOC(=O)c1cnc(COc2ccccc2Cl)[nH]c1=O — higher, 16%
- CC(C)Cn1c(SCC(=O)N2CCN(C(=O)c3ccco3)CC2)nc2ccccc2c1=O — lower, -73.2%
- CC(C)Cn1c(SCC(=O)N2CCCCC2)nc2ccccc2c1=O — lower, -24.7%
- O=C(CSc1nc2ccccc2n1CC(=O)N1CCCC1)N1CCN(C(=O)c2ccco2)CC1 — higher, -0.921%
- CC(C)Cn1c(SCC(=O)N2CCOCC2)nc2ccccc2c1=O — higher, -5.9%
- CCn1c(SCC(=O)N2CCCC2)nc2ccccc2c1=O — lower, -23%
- CCCn1c(SCC(=O)N2CCN(C(=O)c3ccco3)CC2)nc2ccccc2c1=O — lower, -82.8%
- Cc1nc2ccccc2c(=O)n1-c1ccc(F)cc1 — lower, -12.1%
- COCCCNC(=S)Nc1ccc(OC(F)F)cc1C — higher, 7.74%
- Cc1cc(NC(=O)CCN2CCC(C(N)=O)CC2)ccc1Br — lower, -26.7%
- CCOC(=O)C1CCN(CC(=O)Nc2ccc(OC)c(Cl)c2)CC1 — lower, -12.5%
- CCOC(=O)C1CCN(CCC(=O)Nc2ccc(Br)c(C)c2)CC1 — lower, -62.8%
- CCOC(=O)C1CCN(CCC(=O)Nc2ccc(C)c(C)c2)CC1 — lower, -54.2%
- CCOC(=O)C1CCN(c2c(Nc3ccc(C)c(C)c3)c(=O)c2=O)CC1 — lower, -12.6%
- CCOC(=O)C1CCCN(CCC(=O)Nc2ccc(Br)c(C)c2)C1.Cl (stereo not drawn) — lower, -36.1%
- CCCCn1c(Nc2ccccc2)nc2ccccc21 — higher, 24.7%
- CCOc1ccc(S(=O)(=O)Nc2cccc(C(=O)N3CCN(C(C)=O)CC3)c2)cc1 — lower, -14.9%
- C/C(=N/NS(=O)(=O)c1ccc(C(C)(C)C)cc1)c1ccc2c(c1)OCO2 — higher, -3.17%
- Cc1cc(=O)oc2cc(OCC(=O)OCC(=O)N(CCC#N)c3ccccc3)ccc12 — higher, 6.04%
- COC(=O)c1ccc(C(=O)OC)c(NC(=O)CN(c2ccc3c(c2)OCO3)S(C)(=O)=O)c1 — lower, -21.1%
- CSCCCNC(=O)c1ccccc1OC1CCN(S(C)(=O)=O)CC1 — higher, 1.38%
- CCN(CC)CCNC(=O)c1sc2ncn(CC(=O)Nc3ccc(C)c(Cl)c3)c(=O)c2c1C — lower, -51.8%
- COCCNC(=O)c1sc2ncn(CC(=O)Nc3ccc(C)c(Cl)c3)c(=O)c2c1C — higher, 10.5%
- CCN(CC)CCCNC(=O)c1sc2ncn(CC(=O)Nc3ccc(C)c(Cl)c3)c(=O)c2c1C — lower, -13%
- COc1ccc(C(=O)C(CCCCC(CN(C)C)C(=O)c2ccc(OC)cc2)CN(C)C)cc1.Cl (stereo not drawn) — higher, -2.07%
- O/N=C/c1ccc(OCc2ccccc2F)c(Cl)c1 — higher, 2.95%
- COc1cc2c(cc1NC(=O)CN1C(=O)NC3(CCc4ccccc43)C1=O)oc1ccccc12 (stereo not drawn) — higher, 7.1%
- C=CCn1c(COc2ccc(Cl)cc2)nnc1SCC(=O)NCC(=O)OCC — lower, -31.4%
- C=CCn1c(COc2ccccc2)nnc1SCC(=O)C(C)(C)C — lower, -13.6%
- C=CCn1c(COc2ccccc2)nnc1SCC(=O)O — higher, -3.46%
- C=CCn1c(COc2ccc(Cl)cc2)nnc1SCC(=O)N1CC(=O)Nc2ccccc21 — lower, -63.5%
- C=CCn1c(COc2ccccc2)nnc1SCc1ccc(C#N)cc1 — lower, -68.2%
- C=CCn1c(COc2ccc(Cl)cc2)nnc1SCc1ccc(C#N)cc1 — lower, -69.8%
- C=CCn1c(COc2ccccc2F)nnc1SCC(=O)N1CC(=O)Nc2ccccc21 — lower, -22.6%
- C=CCn1c(COc2ccc(Cl)cc2)nnc1SCC(=O)N/N=C/c1ccccc1 — lower, -7.71%
- C=CCn1c(COc2ccc(F)cc2)nnc1SCC(=O)N1CC(=O)Nc2ccccc21 — lower, -33%
- O=C(CSCc1ccc(F)cc1)NCc1ccc(F)cc1 — lower, -24.7%
- Cc1n[nH]c(=S)n(NC(=O)CC(=O)Nn2c(=S)[nH]nc(C)c2=O)c1=O — higher, 45.4%
- COc1ccc(NC(=O)C(C)SCc2ccccc2)cc1OC (stereo not drawn) — higher, -1.56%
- C=CCSc1nc2sc3c(c2c(=O)[nH]1)CCC3 — higher, 2.84%
- CN(CC(=O)NC1CCCCC1)S(=O)(=O)c1ccc(Br)s1 — higher, 20.1%
- CCc1ccc2c(c1)C1(SC(NC(C)=O)=NN1C(C)=O)C(=O)N2CC (stereo not drawn) — higher, -0.0665%
- C=CCNC(=O)C1CCN(S(C)(=O)=O)CC1 — higher, -0.873%
- CNC(=S)N(Cc1cccs1)Cc1cc2ccc(OC)cc2[nH]c1=O — higher, 6.44%
- O=C1NCC(COc2ccc([N+](=O)[O-])cc2)O1 (stereo not drawn) — lower, -78.4%
- O=C1NCC(COc2ccc(Cl)cc2)O1 (stereo not drawn) — higher, 48.4%
- COc1ccc(OCC2CNC(=O)O2)cc1 (stereo not drawn) — lower, -26.2%
- CCCn1ncc(CN2CCCC(C(=O)c3cccc(OC(C)C)c3)C2)c1C (stereo not drawn) — lower, -48.8%
- CCCn1cc(CN2CCCC(C(=O)c3cccc(OC)c3)C2)c(C)n1 (stereo not drawn) — lower, -51%
- CCCn1cc(CN2CCCC(C(=O)c3ccc4c(c3)OCO4)C2)c(C)n1 (stereo not drawn) — lower, -55.4%
- CCCn1cc(CN2CCC(n3nccc3NC(=O)c3ccc4c(c3)OCO4)CC2)c(C)n1 — higher, -5.62%
- CCn1ncc(CN2CCCC(C(=O)c3cccc(OC(C)C)c3)C2)c1C (stereo not drawn) — lower, -19.8%
- CCCn1ncc(CN2CCCC(C(=O)c3cccc(OC)c3)C2)c1C (stereo not drawn) — lower, -67.8%
- CCn1cc(CN2CCCC(C(=O)c3cccc(OC)c3)C2)c(C)n1 (stereo not drawn) — lower, -21.3%
- CCCn1cc(CN2CCCC(C(=O)c3cccc(OC(C)C)c3)C2)c(C)n1 (stereo not drawn) — lower, -35.5%
- Cc1ccc(CS(=O)(=O)c2ncc(Cl)c(C(=O)Nc3nnc(C(C)C)s3)n2)cc1 — higher, 9.25%
- CC(=O)Oc1cc2cccc(OC(C)=O)c(=O)c2c(OC(C)=O)c1OC(C)=O — higher, 1.34%
- CCCNC(=O)c1ccc(N2CCC3(CC2)CC(c2ccccc2)=NO3)c(NC(=O)c2cccc(OC)c2)c1 — lower, -68.6%
- CCCNC(=O)c1ccc(N2CCC3(CC2)CC(c2cccc(Br)c2)=NO3)c(NC(=O)c2ccccc2)c1 — higher, -0.8%
- CCCCC(CC)C(=O)Nc1cc(C(=O)NCc2ccc(C)cc2)ccc1N1CCC2(CC1)CC(c1ccccc1)=NO2 (stereo not drawn) — higher, 2.86%
- CCCNC(=O)c1ccc(N2CCC3(CC2)CC(c2ccccc2)=NO3)c(NC(=O)c2cccc(C)c2)c1 — lower, -18.6%
- CCCCC(CC)C(=O)Nc1cc(C(=O)NCCC)ccc1N1CCC2(CC1)CC(c1ccccc1)=NO2 (stereo not drawn) — lower, -64.6%
- CCCCC(CC)C(=O)Nc1cc(C(=O)NCCC)ccc1N1CCC2(CC1)CC(c1cccc(Br)c1)=NO2 (stereo not drawn) — lower, -7.85%
- O=C(NC(=O)c1csnn1)Nc1ccccc1Cl — higher, 9.03%
- CCc1cc2c3c(c1)C(C)CC(C)(C)N3C(=O)C2=O (stereo not drawn) — lower, -15.6%
- C=CCN=C1CC(C)(C)CC(=O)/C1=C(\O)c1ccccc1 — higher, -6.18%
- CCCC(=O)Nc1sc(C)c(C)c1C#N — higher, 2.9%
- Cc1cc(N(C)C)nc(Nc2ccccc2)n1 — lower, -56.8%
- CN(C)c1nc(Nc2ccccc2)nc(N(C)C)n1 — higher, 8.3%
- Cc1cc(C)nc(Sc2nc(Nc3ccccc3)nc(Sc3nc(C)cc(C)n3)n2)n1 — higher, -4.94%
- COc1ccccc1CCNC(=O)NC1CCCCC1 — lower, -12.1%
- Cc1nc(C(C)NC(=O)CCc2nnc(-c3ccsc3)o2)cs1 (stereo not drawn) — higher, 15.8%
- CC(=Nc1ccc2c(c1)nc(CO)n2C)C1=C(O)CC(C)(C)CC1=O — higher, 2.09%
- Cc1ccccc1NS(=O)(=O)c1ccc(OCCNS(C)(=O)=O)cc1 — higher, -4.01%
- CN(C)S(=O)(=O)c1ccc(Cl)c(NC(=O)CSc2nc3c(cc2C#N)C(=O)CC(C)(C)C3)c1 — lower, -65.3%
- CCN(CC)S(=O)(=O)c1cc(NC(=O)CSc2nc3c(cc2C#N)C(=O)CC(C)(C)C3)ccc1C — higher, 4.51%
- CN(C)S(=O)(=O)c1cccc(NC(=O)CSc2nc3c(cc2C#N)C(=O)CC(C)(C)C3)c1 — lower, -34.7%
- N#Cc1cc2c(nc1SCC(=O)Nc1cc(Cl)ccc1Cl)C1CCN2CC1 — lower, -51.7%
- CN1CCc2nc(SCC(=O)Nc3ccc(Cl)cc3)c(C#N)cc2C1 — lower, -38.4%
- CCCCOC(=O)c1ccc(NC(=S)N2CCN(c3ncc4c(=O)c(C(=O)O)cn(CC)c4n3)CC2)cc1 — higher, 11.2%
- C[C@H](NC(=O)c1[nH]cnc1C(=O)Nc1ccc(CNC(=O)OC(C)(C)C)cc1)C(=O)OC(C)(C)C — higher, 17.2%
- COC(=O)c1ccc(C2c3c(oc4ccc(F)cc4c3=O)C(=O)N2CCO)cc1 (stereo not drawn) — higher, 3.74%
- Cc1ccsc1/C=N/NC(=O)CN1CCN(Cc2ccccc2)CC1 — lower, -8.1%
- Cc1ccc(/C=N/NC(=O)CN2CCN(Cc3ccccc3)CC2)s1 — lower, -55.8%
- O=C(CCC(=O)N/N=C/c1ccc(Br)s1)NCc1ccccc1 — higher, 5.19%
- Cc1ccc(/C=N/N2CCN(Cc3ccccc3)CC2)s1 — lower, -15.7%
- O=C(N/N=C/c1ccc(Br)s1)Nc1ccccc1 — higher, 4.13%
- O=C(CN1CCN(Cc2ccccc2)CC1)N/N=C/c1ccc(Br)s1 — lower, -60%
